This passage reports activity, negative = inhibition, Potency and outcome results from PubChem BioAssay (NCATS).

Assay [1] can be described thus: qHTS profiling for inhibitors of Plasmodium falciparum proliferation (AID 504749). Also: nearly all actives have a fitted effect of over 60% in size.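 As to activity, negative = inhibition: 0% = DMSO vehicle and full inhibition = artemisinin control.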 The note with it: P. falciparum in erythrocytes, SYBR Green DNA, 72 h. The procedure, abridged:
(§1)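 Parasite proliferation within erythrocytes, 72 h exposure. Endpoint: SYBR Green I fluorescence after overnight lysis at room temperature. Controls: 0.29 uM artemisinin, DMSO.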

Assay [2] concerns 3D7. The assay is described as above. Conditions: P. falciparum in erythrocytes, SYBR Green DNA, 72 h; series mostly up to 28.7 µM. The method in brief: as §1
Assay [3] deals with 7G8. The description is as above. Conditions: P. falciparum in erythrocytes, SYBR Green DNA, 72 h; series mostly up to 28.7 µM. The method in brief: as §1
The test system of assay [4] is AA1029. The assay is described as above. Conditions: P. falciparum in erythrocytes, SYBR Green DNA, 72 h; series mostly up to 28.7 µM. The method in brief:
as §1

Assay [5] relates to AS120. The assay is described as above. The note with it: P. falciparum in erythrocytes, SYBR Green DNA, 72 h; series mostly up to 28.7 µM. The procedure, abridged: as §1
Assay [6] has as its system ATS189. The assay is described as above. Conditions: P. falciparum in erythrocytes, SYBR Green DNA, 72 h; series mostly up to 28.7 µM. The method in brief: as §1
For assay [7], the system named is ATS95. The description is as above. Conditions: P. falciparum in erythrocytes, SYBR Green DNA, 72 h; series mostly up to 28.7 µM. The procedure, abridged: as §1
The test system of assay [8] is C2A. The description is as above. The note with it: P. falciparum in erythrocytes, SYBR Green DNA, 72 h; series mostly up to 28.7 µM. The procedure, abridged:
as §1

In assay [9] the test system is CP185. The assay is described as above. Conditions: P. falciparum in erythrocytes, SYBR Green DNA, 72 h; series mostly up to 28.7 µM. The procedure, abridged:
as §1

Assay [10] deals with CP191. Described as above. The note with it: P. falciparum in erythrocytes, SYBR Green DNA, 72 h; series mostly up to 28.7 µM. The procedure, abridged: as §1
The subject of assay [11] is CP192. The assay is described as above. Conditions: P. falciparum in erythrocytes, SYBR Green DNA, 72 h; series mostly up to 28.7 µM. The procedure, abridged:
as §1

The test system of assay [12] is CP194. Described as above. Conditions: P. falciparum in erythrocytes, SYBR Green DNA, 72 h; series mostly up to 28.7 µM. The method in brief:
as §1

Assay [13] concerns CP201. The description is as above. Conditions: P. falciparum in erythrocytes, SYBR Green DNA, 72 h; series mostly up to 28.7 µM. The method in brief:
as §1

In assay [14] the test system is CP211. The assay is described as above. Conditions: P. falciparum in erythrocytes, SYBR Green DNA, 72 h; series mostly up to 28.7 µM. The procedure, abridged:
as §1

Assay [15] concerns CP215. Described as above. The note with it: P. falciparum in erythrocytes, SYBR Green DNA, 72 h; series mostly up to 28.7 µM. The procedure, abridged: as §1
The test system of assay [16] is CP203. The description is as above. Conditions: P. falciparum in erythrocytes, SYBR Green DNA, 72 h; series mostly up to 28.7 µM. The method in brief: as §1
Setting [17] is: at 28.7 µM (top of the series), parasite line A.
Setting [18] is: at 28.7 µM (top of the series), parasite line B.

SMILES strings stand for the structures. Results filed as inconclusive are left out. Unmarked numbers belong to inactive results. Activity calls are given as the source filed them. Calls follow the shape of the dose curve; as a rule, active = well fitted inhibition curve with a large enough effect; inconclusive = small, poorly fitted or top-dose-only effect; inactive = flat fitted curve, though single readings scatter. Where a SMILES comes first, the peptide text is derived from it. Bridges are numbered along the chain shown (N, C = ends). [ ]: non-standard residue; d: D form. hArg = N=C(N)NCCCC[C@H](N)C(=O)O; Mpa = O=C(O)CCS
Potency is read from the fitted curve at half-maximal effect.

Turning to `COc1ccccc1Oc1c(NS(=O)(=O)c2ccc(C(C)(C)C)cc2)nc(-c2ncccn2)nc1OCCO`, the values for the activity, negative = inhibition in [1] (setting [17]) and in assay [1] (setting [18]) were -4.92% and -14.6%, respectively. Also, the Potency result in assay [2], in assay [3], in assay [4], in assay [5], in assay [6] and in assay [7] was “inactive” throughout. The Potency entry in [8] and in assay [9] was “inactive” in each case. Moreover, the compound was classed as inactive in assay [10], in assay [11], in assay [12], in assay [13] and in assay [14].

For the compound `CCCNC(C)(C)COC(=O)c1ccccc1`, the activity, negative = inhibition in [1] (setting [17]) was -2.07%; in [1] (setting [18]), 9.96%. Besides, the Potency result in assay [2], in [3], in [4], in assay [5], in assay [6] and in [7] was “inactive” throughout. In addition, the Potency entry in [8], in assay [9] and in [15] was “inactive” in each case. For the same compound, the call in assay [10], in assay [11], in [12], in assay [13] and in assay [14] was inactive.

Take `NC(=O)[C@@H]1CSSCCC(=O)N[C@@H](CCCCN=C(N)N)C(=O)NCC(=O)N[C@@H](CC(=O)O)C(=O)N[C@@H](Cc2c[nH]c3ccccc23)C(=O)N2CCC[C@H]2C(=O)N1` ([Mpa][hArg]GDWPC-NH2; disulfide 1-7): the activity, negative = inhibition was -6.16% in assay [1] (setting [17]) and 11.6% in [1] (setting [18]). Moreover, the Potency entry in assay [2], in [3], in assay [4], in assay [5], in assay [6] and in [7] was “inactive” throughout. Besides, the Potency entry in assay [8], in [9] and in assay [15] was “inactive” each time. The result in assay [10], in assay [11], in assay [12], in assay [13] and in assay [14] was inactive.

Turning to `CCCCCCCCCCOc1cc2c(=O)c(C(=O)OCC)c[nH]c2cc1OCC`, the Potency is 0.9 nM (active) in [1] (parasite line A); 2.2 nM (active) in assay [1] (parasite line B); 2.2 nM (active) in [2]; 2.8 nM (active) in assay [3]; 2.5 nM (active) in assay [4]; 2 nM (active) in assay [5]. Besides, the Potency in [6] was 1.3 nM (active); in [7] it was 2.8 nM (active); in [8] it was 10 nM (active); in assay [9] it was 2.2 nM (active). Also, the result in assay [11] was inactive.

Consider `COc1ccc(C(=O)NCc2ccc(OCCN(C)C)cc2)cc1OC`, for which the values for the activity, negative = inhibition in assay [1] (setting [17]) and in [1] (setting [18]) were -0.299% and -0.981%, respectively. Besides, the Potency result in assay [2], in assay [3], in assay [4], in assay [5], in assay [6] and in assay [7] was “inactive” each time. Also, the Potency entry in [8], in assay [9] and in assay [15] was “inactive” in each case. For the same compound, the compound was classed as inactive in [10], in assay [11], in [12], in [13] and in assay [14].

Consider `O=c1[nH]cnc2nc[nH]c12`, for which the activity, negative = inhibition in [1] (setting [17]) is -7.68%; in assay [1] (setting [18]), 15.5%. The Potency result in assay [2], in [3], in assay [4], in [5], in assay [6] and in assay [7] was “inactive” throughout. Further, the Potency entry in [8], in assay [9] and in assay [15] was “inactive” throughout. Further, the result in assay [10], in assay [11], in [12], in assay [13] and in assay [14] was inactive.

For the compound `NC(N)=NS(=O)(=O)c1ccc(N)cc1`, the activity, negative = inhibition in assay [1] (at 12.8 µM (top of the series), parasite line A) is 8.93%; in assay [1] (at 12.8 µM (top of the series), parasite line B), 8.43%. Besides, the Potency entry in [2], in assay [3], in assay [4], in assay [5], in assay [6] and in assay [8] was “inactive” throughout. The Potency result in assay [9], in [16] and in assay [15] was “inactive” in each case. The result in assay [10], in assay [11], in assay [12], in assay [13] and in [14] was inactive.

For `CC1CCN(CCCC(=O)c2ccc(F)cc2)CC1`, the activity, negative = inhibition is 12.5% in assay [1] (setting [17]) and 9.34% in assay [1] (setting [18]). Also, the Potency entry in [2], in assay [3], in assay [4], in assay [5], in assay [6] and in assay [7] was “inactive” throughout. Further, the Potency result in assay [8], in assay [9] and in assay [15] was “inactive” throughout. Also, the compound was called inactive in [10], in [11], in [12], in assay [13] and in [14].

As for `FC(F)(F)C(Cl)Br` (configuration not stated), the activity, negative = inhibition is 6.28% in [1] (setting [17]) and 10.7% in assay [1] (setting [18]). Further, the Potency entry in assay [2], in [3], in assay [4], in assay [5], in assay [6] and in assay [7] was “inactive” each time. For the same compound, the Potency result in assay [8], in [9], in [16] and in assay [15] was “inactive” in each case. The outcome in assay [10], in assay [11], in [13] and in assay [14] was inactive.

With `CC(=O)OCC(COC(C)=O)OC(C)=O`, the activity, negative = inhibition is 4.58% in assay [1] (setting [17]) and 8.38% in assay [1] (setting [18]). The Potency entry in assay [2], in assay [3], in assay [4], in [5], in [6] and in assay [7] was “inactive” throughout. In addition, the Potency result in assay [8], in [9], in [16] and in assay [15] was “inactive” each time. For the same compound, the outcome in assay [10], in [12], in [13] and in assay [14] was inactive.

For the compound `CC(=O)Nc1ccccc1`, the activity, negative = inhibition is 1.91% in [1] (setting [17]) and -0.613% in assay [1] (setting [18]). Besides, the Potency entry in assay [2], in assay [3], in assay [4], in assay [5], in assay [6] and in [8] was “inactive” in each case. Also, the Potency entry in assay [9], in assay [16] and in assay [15] was “inactive” throughout. Further, the call in [10], in assay [11], in [12], in assay [13] and in assay [14] was inactive.

As to `CC(C)CCCC(C)CCCC(C)CCCCC(C)CCCC(C)CCCC(C)C` (configuration not stated), the activity, negative = inhibition in assay [1] (setting [17]) was -0.284%; in assay [1] (setting [18]), 17.5%. Also, the Potency result in [2], in [3], in assay [4], in assay [5], in [6] and in assay [8] was “inactive” in each case. In addition, the Potency result in [9], in assay [16] and in [15] was “inactive” throughout. For the same compound, the compound was classed as inactive in assay [10], in [11], in [12], in assay [13] and in assay [14].

Regarding `CC(C)C[C@@H](N)C(=O)O`, the activity, negative = inhibition in [1] (setting [17]) is 7.68%; in assay [1] (setting [18]), 22.5%. The Potency entry in [2], in assay [3], in assay [4], in [5], in assay [6] and in assay [7] was “inactive” each time. The Potency result in assay [8], in assay [9] and in assay [15] was “inactive” in each case. For the same compound, the outcome in assay [10], in assay [11], in assay [12], in assay [13] and in assay [14] was inactive.
